Measured values published in PubChem BioAssay (NCATS).
Values joined by “and” are separate entries in the source; they are usually repeats but may differ in a detail not shown here. Equal entries are not always repeated. Results filed as inconclusive are left out. Active and inactive are the calls of the source. Unless noted, calls follow the shape of the dose curve; as a rule, active = well fitted curve in the direction sought with a large enough effect; inconclusive = small, poorly fitted or top-dose-only effect, or another doubt; inactive = no such curve, though single readings can be large; an effect the other way counts as inactive or inconclusive.

Columns and labels:
[1] = P-glycoprotein substrates identified in KB-3-1 adenocarcinoma cell line, qHTS therapeutic library screen (AID 1346986); also: nearly all actives have a fitted effect of over 60% in size;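 also: potency is read from the fitted curve at half-maximal effect; potency is for cytotoxicity meaning loss of cell viability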
Summary of the method: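 Cells seeded 500/well in DMEM/10% FCS; compounds pinned in dose-response; 72 h incubation; CellTiter-Glo added, 5 min, luminescence. KB-8-5-11 run ±tariquidar to test reversal of P-gp resistance.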

[2] = P-glycoprotein substrates identified in KB-8-5-11 adenocarcinoma cell line, qHTS therapeutic library screen (AID 1346987); also: nearly all actives have a fitted effect of over 65% in size; also: potency is read from the fitted curve at half-maximal effect
Summary of the method: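 Steps: plate 500 KB-8-5-11 cells/well in DMEM + 10% FCS (colchicine removed); pin compounds in dose-response; incubate 72 h, 37 degree C, 5% CO2; add CellTiter-Glo, 5 min; read luminescence.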

[3] = Primary qHTS for inhibitors of nuclear receptor binding SET domain protein 2 (NSD2) in an isogenic RCH-ACV NSD2 p.E1099K mutant (9B) (AID 1645876); also: nearly all actives have a fitted effect of over 70% in size; also: potency is read from the fitted curve at half-maximal effect
[4] = Primary qHTS for inhibitors of nuclear receptor binding SET domain protein 2 (NSD2) in an RCH-ACV wild type WT cells (2C) (AID 1645877); also: nearly all actives have a fitted effect of over 70% in size; also: potency is read from the fitted curve at half-maximal effect
[5] = biological target: Glutathione peroxidase 1 (Homo sapiens) (UniProt P07203); experiment: Primary qHTS Assay for Inhibitors of Recombinant Selenoprotein Glutathione Peroxidase 1 (GPX1) (AID 1845191); also: nearly all actives have a fitted effect of over 65% in size; also: potency is read from the fitted curve at half-maximal effect
Glutathione peroxidase 1 (Homo sapiens), sequence (P07203 whole entry, looked up): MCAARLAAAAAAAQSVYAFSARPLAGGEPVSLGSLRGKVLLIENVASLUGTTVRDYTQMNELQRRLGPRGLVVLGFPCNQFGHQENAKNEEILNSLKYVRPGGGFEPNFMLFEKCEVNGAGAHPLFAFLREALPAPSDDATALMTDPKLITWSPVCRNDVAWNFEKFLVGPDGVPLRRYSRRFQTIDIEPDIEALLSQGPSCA
Summary of the method: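 10 nM GPX1 + cpd, 30 min RT; start w/ 1 mM GSH, 0.5 mM cumene hydroperoxide, 0.5 mM NADPH, 100 nM GR, 0.01% BSA; buffer 50 mM Tris-HCl pH 7.5, 2 mM EDTA, 150 mM NaCl; Fl 340/450, 0 & 15 min.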

[6] = biological target: Phospholipid hydroperoxide glutathione peroxidase GPX4 (Homo sapiens) (UniProt P36969); experiment: Primary qHTS Assay for Inhibitors of Recombinant Selenoprotein Glutathione Peroxidase 4 (GPX4) (AID 1845192); conditions: outcome: dose series up to 50 µM unless noted; also: series mostly up to about 50 µM; % is scaled to controls: 0 for no effect and ±100 for the full control effect; nearly all actives have a fitted effect of over 65% in size
Phospholipid hydroperoxide glutathione peroxidase GPX4 (Homo sapiens), sequence (P36969 whole entry, looked up): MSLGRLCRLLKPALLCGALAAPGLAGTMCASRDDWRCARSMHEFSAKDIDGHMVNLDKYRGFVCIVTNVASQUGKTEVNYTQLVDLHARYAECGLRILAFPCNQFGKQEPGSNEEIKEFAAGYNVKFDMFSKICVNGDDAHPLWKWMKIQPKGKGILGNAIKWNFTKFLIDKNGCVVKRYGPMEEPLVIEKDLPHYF
Summary of the method: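 NADPH consumption, followed by fluorescence at 340/450 nm between 0 and 15 min, reports GPX4 activity via coupled glutathione reductase (100 nM). Enzyme 200 nM was pre-exposed to compound 30 min; 0.5 mM cumene hydroperoxide and 1 mM GSH served as substrates.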

[7] = qHTS drug screen for cell cycle checkpoint inhibitors in PARPi-resistant BRCA-mutant ovarian cancer cell lines. (AID 1963452; calls by dose curve); conditions: PEO1/OlaR viability, CellTiter-Glo luminescence, 96 h, stronger effect = lower value
Summary of the method: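 PEO1, PEO4 and PEO1/OlaR ovarian cancer cells, 600 per well, exposed 96 h at 37C to a dilution series. Viability read by CellTiter-Glo luminescence, normalized to DMSO and empty wells; activity summarized as Z-AUC.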

[8] = Viability counterscreen for antagonist of constitutive androstane receptor (CAR) against the NCATS DSHEA and TCM libraries (AID 1794837);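 also: compound exposure lasted 24 h before viability reading; 0% is about no effect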
Summary of the method: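 Counterscreen performed in a 1536-well qHTS format using HepG2-CYP2B6-hCAR cells; samples titrated in the presence of 48 uM CITCO, with viability measured fluorometrically (405/540 nm) after 24 h.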

[9] = Viability counterscreen for agonist of constitutive androstane receptor (CAR) against the NCATS DSHEA and TCM libraries (AID 1794838);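 also: cells exposed to compound for 24 h; 0% is about no effect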
Summary of the method: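 Multiplexed counterscreen: after 24 h compound exposure with 0.75 uM PK11195, HepG2-CYP2B6-hCAR viability was quantified fluorimetrically (CellTiter-Fluor, 405/540 nm) prior to the ONE-Glo luciferase read.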

[10] = biological target: Nuclear receptor subfamily 1 group I member 3 (Homo sapiens) (UniProt Q14994); experiment: Primary qHTS for agonist of constitutive androstane receptor (CAR) against the NCATS DSHEA and TCM libraries (AID 1794839);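 also: HepG2 cells expressing human CAR with a CYP2B6 reporter plus PK11195 antagonist; 0% is about no effect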
Nuclear receptor subfamily 1 group I member 3 (Homo sapiens), sequence (Q14994 whole entry, looked up): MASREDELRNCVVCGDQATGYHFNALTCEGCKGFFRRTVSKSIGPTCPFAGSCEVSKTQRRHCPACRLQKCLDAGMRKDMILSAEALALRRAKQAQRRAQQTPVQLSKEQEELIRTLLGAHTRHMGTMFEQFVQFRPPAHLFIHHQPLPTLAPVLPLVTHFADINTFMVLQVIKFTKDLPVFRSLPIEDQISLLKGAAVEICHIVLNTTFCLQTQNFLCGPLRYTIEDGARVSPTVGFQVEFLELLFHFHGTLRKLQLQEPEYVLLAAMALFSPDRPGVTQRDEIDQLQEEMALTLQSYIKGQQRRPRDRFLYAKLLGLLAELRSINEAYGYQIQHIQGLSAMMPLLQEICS
Summary of the method: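 Concentration–response screen in HepG2-CYP2B6-hCAR cells under 0.75 µM PK11195; 24 h exposure; luminescent reporter signal with multiplexed fluorescent viability.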

[11] = HepG2 viability counterscreen (readout 2: ATP content) against the NCATS DSHEA and TCM libraries (AID 1794840);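 also: HepG2 cells exposed to substances for about 24 h; 0% is about no effect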
Summary of the method: (§1)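 After HepG2 cells attach for ~4 h, substances are added and incubated ~24 h at 37C, 5% CO2. GF-AFC fluorescence then CellTiter-Glo luminescence give protease and ATP readouts.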

[12] = HepG2 viability counterscreen (readout 1: protease activity) against the NCATS DSHEA and TCM libraries (AID 1794841);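 also: cells exposed to compounds for about 24 h before the protease read; 0% is about no effect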
Summary of the method: as §1

[13] = biological target: Cytochrome P450 2D6 (Homo sapiens) (UniProt P10635); experiment: qHTS for inhibitors of CYP2D6 against the NCATS DSHEA and TCM libraries (AID 1919972); also: % is scaled to controls: 0 for no effect and ±100 for the full control effect
Cytochrome P450 2D6 (Homo sapiens), sequence (P10635 whole entry, looked up): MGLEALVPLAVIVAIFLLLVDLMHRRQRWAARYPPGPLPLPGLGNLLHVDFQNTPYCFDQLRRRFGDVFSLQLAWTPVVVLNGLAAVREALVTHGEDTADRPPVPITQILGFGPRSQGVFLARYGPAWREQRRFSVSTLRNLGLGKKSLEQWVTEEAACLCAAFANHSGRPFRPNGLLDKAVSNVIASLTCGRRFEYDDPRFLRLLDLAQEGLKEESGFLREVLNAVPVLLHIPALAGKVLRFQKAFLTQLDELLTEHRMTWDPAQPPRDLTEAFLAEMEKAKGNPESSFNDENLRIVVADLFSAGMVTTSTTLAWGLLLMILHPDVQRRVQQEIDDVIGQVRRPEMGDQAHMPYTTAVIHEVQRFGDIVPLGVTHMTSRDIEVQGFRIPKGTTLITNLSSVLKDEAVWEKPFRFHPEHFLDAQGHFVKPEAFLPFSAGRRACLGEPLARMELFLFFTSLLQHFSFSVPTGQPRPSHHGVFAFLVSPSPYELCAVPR
Summary of the method: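 Luminescent P450-Glo read-out of CYP2D6 turnover of a luciferin substrate after NADPH-driven reaction of 30-45 min at room temperature. Compounds were first preincubated 15 min with enzyme at titrated concentrations; quinidine was the intraplate control.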

[14] = biological target: Cytochrome P450 2C9 (Homo sapiens) (UniProt P11712); experiment: qHTS for inhibitors of CYP2C9 against the NCATS DSHEA and TCM libraries (AID 1919973); also: potency is read from the fitted curve at half-maximal effect
Cytochrome P450 2C9 (Homo sapiens), sequence (P11712 whole entry, looked up, canonical isoform): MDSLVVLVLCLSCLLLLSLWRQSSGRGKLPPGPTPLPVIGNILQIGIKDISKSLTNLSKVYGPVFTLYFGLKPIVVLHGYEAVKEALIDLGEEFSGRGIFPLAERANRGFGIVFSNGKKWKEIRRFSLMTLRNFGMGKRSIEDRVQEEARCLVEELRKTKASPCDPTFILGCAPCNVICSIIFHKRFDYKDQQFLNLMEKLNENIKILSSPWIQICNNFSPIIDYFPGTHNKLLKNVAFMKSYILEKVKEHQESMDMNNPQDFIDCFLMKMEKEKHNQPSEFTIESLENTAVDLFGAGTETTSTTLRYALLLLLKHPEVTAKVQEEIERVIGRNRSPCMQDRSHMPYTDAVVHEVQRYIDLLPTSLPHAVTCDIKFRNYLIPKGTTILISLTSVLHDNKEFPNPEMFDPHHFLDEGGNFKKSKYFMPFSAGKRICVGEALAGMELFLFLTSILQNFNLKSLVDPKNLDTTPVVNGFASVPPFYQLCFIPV
Summary of the method: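 Read-out is luminescence after P450-Glo detection (30 min, RT). Before that: 15 min compound–enzyme preincubation, then 30-45 min reaction with 1x NADPH regeneration solution, substrate concentration isoform-specific.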

[15] = KB-3-1 P-gp reporter qHTS against the NCATS DSHEA and TCM libraries (AID 1919975); also: 0% is about no effect
Summary of the method: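 Cell viability qHTS: 500 KB-3-1 cells/well, substances in titration, ~72 h, 37C; luminescent CellTiter-Glo read.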

[16] = biological target: Cytochrome P450 1A2 (Homo sapiens) (UniProt P05177); experiment: qHTS for inhibitors of CYPIA2 against the NCATS DSHEA and TCM libraries (AID 1919976);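 also: light from luciferin formed by CYP1A2 from a pro-luciferin substrate; series mostly up to about 37 µM; % is scaled to controls: 0 for no effect and ±100 for the full control effect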
Cytochrome P450 1A2 (Homo sapiens), sequence (P05177 whole entry, looked up): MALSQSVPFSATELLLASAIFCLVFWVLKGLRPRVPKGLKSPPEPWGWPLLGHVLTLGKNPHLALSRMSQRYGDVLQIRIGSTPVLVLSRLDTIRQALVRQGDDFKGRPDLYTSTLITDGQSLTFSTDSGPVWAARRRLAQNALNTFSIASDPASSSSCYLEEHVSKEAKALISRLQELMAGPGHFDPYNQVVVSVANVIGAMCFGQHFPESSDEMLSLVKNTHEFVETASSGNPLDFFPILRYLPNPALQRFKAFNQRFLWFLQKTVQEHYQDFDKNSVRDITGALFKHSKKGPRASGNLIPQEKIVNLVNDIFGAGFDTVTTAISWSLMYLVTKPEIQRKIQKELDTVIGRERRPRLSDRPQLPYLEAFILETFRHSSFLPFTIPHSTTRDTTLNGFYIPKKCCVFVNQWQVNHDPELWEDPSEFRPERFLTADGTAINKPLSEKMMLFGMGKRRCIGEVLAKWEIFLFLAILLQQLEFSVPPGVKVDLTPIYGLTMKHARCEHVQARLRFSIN
Summary of the method: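 CYP1A2 + luciferin substrate, 100 mM KPO4-type buffer; cmpd 15 min RT; 1x NADPH regen, 30-45 min RT dark; detection reagent 30 min RT; luminescence. Minus-enzyme wells as background; furafylline intraplate control.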

[17] = qHTS Counterscreen for compound interference against the NCATS DSHEA and TCM libraries (AID 1919978); conditions: firefly luciferase detection reagent interference, luminescence;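 also: compounds preincubated with 1 µM D-luciferin or buffer before detection reagent; % of control where 0% means no effect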
Summary of the method: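 Interference check: test samples were incubated with D-luciferin (final 1 uM) or buffer only for 15 min, room temperature, in a qHTS titration up to 39.8 uM, then developed with detection reagent and read by luminescence.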

[18] = Dual reporter qHTS for agonist of Pregnane X Receptor (hPXR) against the NCATS DSHEA and TCM libraries: Fluorescence readout (AID 1920058); also: 0% is about no effect
Summary of the method: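 HepG2 hPXR-Luc, 2000 cells/well, 5 h attach; cpds ~24 h, 37 °C/5% CO2; CellTiter-Fluor 1 h; fluor. Ex/Em 405/540 nm = viability.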

[19] = biological target: Nuclear receptor subfamily 1 group I member 2 (Homo sapiens) (UniProt O75469); experiment: Dual reporter qHTS for agonist of Pregnane X Receptor (hPXR) against the NCATS DSHEA and TCM libraries: Luminescence readout (AID 1920059); also: 0% is about no effect
Nuclear receptor subfamily 1 group I member 2 (Homo sapiens), sequence (O75469 whole entry, looked up): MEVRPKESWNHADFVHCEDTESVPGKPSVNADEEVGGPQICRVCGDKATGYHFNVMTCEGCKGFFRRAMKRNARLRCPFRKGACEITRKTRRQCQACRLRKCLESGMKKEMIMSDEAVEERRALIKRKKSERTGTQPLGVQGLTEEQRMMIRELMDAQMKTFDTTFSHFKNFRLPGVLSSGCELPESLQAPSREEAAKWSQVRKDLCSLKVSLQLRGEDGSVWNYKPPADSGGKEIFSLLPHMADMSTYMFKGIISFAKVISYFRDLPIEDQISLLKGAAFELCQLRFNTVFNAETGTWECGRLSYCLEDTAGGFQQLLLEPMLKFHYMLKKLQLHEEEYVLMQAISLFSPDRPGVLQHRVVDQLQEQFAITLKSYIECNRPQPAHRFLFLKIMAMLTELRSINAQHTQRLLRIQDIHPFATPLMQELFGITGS
Summary of the method: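 Luminescent PXR reporter read (ONE-Glo) after a CellTiter-Fluor viability read, following 24 h, 37C treatment of HepG2 cells stably carrying hPXR-Luc.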

[20] = biological target: Nuclear receptor subfamily 1 group I member 2 (Homo sapiens) (UniProt O75469); experiment: Dual reporter qHTS for antagonist of Pregnane X Receptor (hPXR) against the NCATS DSHEA and TCM libraries: Luminescence Readout (AID 1920060); also: 0% is about no effect
Summary of the method: (§2)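 Rifampicin-stimulated (2 uM final) hPXR-luciferase HepG2 cells were treated for 24 h with DSNP/TCM substances. Viability came from CellTiter-Fluor fluorescence, reporter activity from ONE-Glo luminescence.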

[21] = Dual reporter qHTS for antagonist of Pregnane X Receptor (hPXR) against the NCATS DSHEA and TCM libraries: Fluorescence Readout (AID 1920061); also: 0% is about no effect
Summary of the method: as §2

Cc1cc2ncc(-c3ccccc3)nc2cc1C
inactive: Potency [1] | Potency [2] | Potency [3] | Potency [4] | Potency [5]

CCCCCCCCCCCCCC#CC(=O)[C@@H]1COC(C)(C)N1C(=O)OC(C)(C)C
active: Potency [3] 13 µM | Potency [4] 16.4 µM
inactive: Potency [1] | Potency [2] | Potency [5]

CC(Sc1nc2c(cnn2-c2cccc(Cl)c2)c(=O)[nH]1)C(N)=O (stereo not given)
inactive: Potency [1] | Potency [2] | Potency [3] | Potency [4] | Potency [5]

O=C1O[C@H](C(O)CO)C(=O)C1=O (stereo not given in full)
inactive: Potency [1] | Potency [2] | Potency [3] | Potency [4] | Potency [5]

C=C(C)[C@@H]1CCC2=CC(=O)C[C@@H](C)[C@]2(C)C1
inactive: Potency [1] | Potency [2] | Potency [3] | Potency [4] | Potency [5]

O=C(NCCO)c1cc(C(=O)NCCO)cc(C(=O)NCCO)c1
inactive: Potency [1] | Potency [2] | Potency [3] | Potency [4] | Potency [5]

CC(C)CN(CC(=O)N(CCCN1CCCC1=O)CC(N)=O)C(=O)CNCCc1ccccc1F
inactive: Potency [1] | Potency [2] | Potency [3] | Potency [4] | Potency [5]

O=C1NCCSc2c1sc1ccc(O)cc21
active: Potency [1] 6.51 µM | Potency [2] 10.3 µM | Potency [3] 5.8 µM | Potency [4] 3.66 µM
inactive: Potency [5]

CN(C)CCCNc1c2ccccc2nc2c1[nH]c1ccccc12
active: Potency [1] 1.84 µM | Potency [2] 2.31 µM | Potency [3] 1.84 µM | Potency [4] 2.06 µM | Potency [5] 22.7 µM

CC(CCc1ccccn1)(CCc1ccccn1)C(=O)c1ccccc1
inactive: Potency [1] | Potency [2] | Potency [3] | Potency [4] | Potency [5]

CN1CCN(c2nc(C3=C(c4c[nH]c5ccccc45)C(=O)NC3=O)c3ccccc3n2)CC1
0.634: Z-AUC ([7]; measured here: PEO4 Z-AUC)
inactive: Potency [1] | Potency [2] | Potency [5] | Potency [6] | Z-AUC [7] 1.37
active: Potency [3] 16.4 µM and 16.6 µM | Potency [4] 14.8 µM
0.875: Z-AUC ([7]; measured here: PEO1 parental Z-AUC)

O=C(O[C@@H]1Cc2c(O)cc(O)cc2O[C@H]1c1cc(O)c(O)c(O)c1)c1cc(O)c(O)c(O)c1
active: Potency [14] 12.6 µM
inactive: Potency [1] | Potency [2] | outcome [8] | outcome [9] | outcome [10] | outcome [11] | outcome [12] | outcome [13] | outcome [15] | outcome [16] | max response [17] -4.04% | outcome [18] | outcome [19] | outcome [20] | outcome [21]
